In ChEMBL document CHEMBL1157539, “Thousands of chemical starting points for antimalarial lead identification” (Nature, 2010):

Experiments:
Type in all cases: functional
[1] = system: Plasmodium falciparum; experiment: GSK_TCMDC: Inhibition of Plasmodium falciparum 3D7 in whole red blood cells, using parasite LDH activity as an index of growth. Test compounds present at 2uM
[2] = system: Plasmodium falciparum; experiment: GSK_TCMDC: Inhibition of Plasmodium falciparum Dd2 in whole red blood cells, using parasite LDH activity as an index of growth. Test compounds present at 2uM
[3] = system: HepG2; experiment: GSK_TCMDC: Percent inhibition of human HepG2 cell line. Test compounds present at 10uM.

Compound | Inhibition [1] [%] | Inhibition [2] [%] | Inhibition [3] [%]
CN1CCc2ccc(NC(=O)Nc3ccc(Cl)c(Cl)c3)cc2C1 | 80 | 22 | 0
CC(C)c1cc(Oc2c(I)cc(CCCc3ncc[nH]3)cc2I)ccc1O.Cl | 88 | 1 | 28
COc1ccc(CNCc2cccc(-c3cccc(-c4nc5ccccc5[nH]4)c3)c2)cc1.O=C(O)C(F)(F)F | 100 | 50 | 24
Cc1cc(CN2CCC(N3CC(c4ccccc4)(c4ccccc4)OCC3=O)C2)ccc1O.O=C(O)C(F)(F)F (stereo unspecified) | 89 | 52 | 3
O=C(Nc1ccc(Cl)c(Cl)c1)Nc1ccccc1N1CCNCC1.O=C(O)C(F)(F)F | 100 | 22 | 17
Oc1cccc(/C=N/Nc2ccnc3cc(Cl)ccc23)c1 | 100 | 95 | 0
CN(C)c1ccc2nc(N)nc(N)c2c1Cl.Cl | 98 | 0 | 68
CC(=O)c1ccc(-n2ccnc2)cc1 | 92 | 0 | 0
O=C(c1ccccc1)N1COCC(CCN2CCC(N3CCCC3)CC2)(c2ccc(Cl)c(Cl)c2)C1 (stereo unspecified) | 83 | 9 | 18
Br.CC1(C)N=C(N)N=C(N)N1OCC1COc2ccccc2O1 (stereo unspecified) | 96 | 66 | 56
Cc1cc(N(C)C)nc(Nc2ccc(NC(=O)CCc3ccccc3)cc2)n1 | 100 | 84 | 20
CCOc1ccc2ccccc2c1C(=O)Nc1cc(C)nn1-c1nc(C)cc(=O)[nH]1 | 93 | 86 | 28
